# Test results published in the supplement of paper PMC10849652.
# The full data set covers some 7,900 targets. This sample favours those with a hit. About 0.6% of all pairs of compound and target were hits.
# Columns and labels:
# Assay in all cases: log2 fold change, soluble protein after heating vs DMSO (PISA); higher = thermal stabilisation; K562 cells, 10 uM, 30 min; active = over 0.2 and 3.5 SD of the protein, either way, in both replicates (recomputed)
# YWHAB = YWHAB (UniProt P31946)
# How it was run: (§1)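 Aliquots of K562 cells (2×10^6 cells/mL) treated with 10 μM compound for 30 min were heated for 3 min over 48°C-58°C. After pooling and extraction in PBS with 0.5% NP-40 at 4°C, soluble protein from a 21,000xg, 90 min spin was quantified by TMTpro 16plex LC-MS/MS with channel sums equalised. Thermal stability is expressed against control samples, from duplicates, as a log2 fold change.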
# YWHAQ = YWHAQ (UniProt P27348)
# YWHAQ, sequence (P27348 whole entry, looked up): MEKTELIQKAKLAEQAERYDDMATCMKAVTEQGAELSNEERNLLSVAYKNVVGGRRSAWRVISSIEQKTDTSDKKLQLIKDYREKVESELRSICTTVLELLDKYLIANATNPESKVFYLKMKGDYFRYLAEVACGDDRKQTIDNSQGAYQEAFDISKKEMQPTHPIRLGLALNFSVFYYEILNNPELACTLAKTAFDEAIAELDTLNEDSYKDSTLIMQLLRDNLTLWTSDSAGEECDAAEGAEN
# How it was run: as §1
# YWHAZ [1] = target: YWHAZ (UniProt E7ESK7)
# How it was run: as §1
# YWHAZ [2] = target: YWHAZ (UniProt P63104)
# YWHAZ (UniProt P63104), sequence (P63104 whole entry, looked up): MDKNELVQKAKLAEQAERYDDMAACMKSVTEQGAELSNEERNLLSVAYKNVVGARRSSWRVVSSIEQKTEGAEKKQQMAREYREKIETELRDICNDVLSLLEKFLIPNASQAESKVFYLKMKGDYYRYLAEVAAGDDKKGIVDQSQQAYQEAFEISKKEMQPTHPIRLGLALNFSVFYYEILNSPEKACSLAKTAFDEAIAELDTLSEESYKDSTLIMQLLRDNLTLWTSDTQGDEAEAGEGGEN
# How it was run: as §1
# YY1 = YY1 (UniProt P25490)
# YY1, sequence (P25490 whole entry, looked up): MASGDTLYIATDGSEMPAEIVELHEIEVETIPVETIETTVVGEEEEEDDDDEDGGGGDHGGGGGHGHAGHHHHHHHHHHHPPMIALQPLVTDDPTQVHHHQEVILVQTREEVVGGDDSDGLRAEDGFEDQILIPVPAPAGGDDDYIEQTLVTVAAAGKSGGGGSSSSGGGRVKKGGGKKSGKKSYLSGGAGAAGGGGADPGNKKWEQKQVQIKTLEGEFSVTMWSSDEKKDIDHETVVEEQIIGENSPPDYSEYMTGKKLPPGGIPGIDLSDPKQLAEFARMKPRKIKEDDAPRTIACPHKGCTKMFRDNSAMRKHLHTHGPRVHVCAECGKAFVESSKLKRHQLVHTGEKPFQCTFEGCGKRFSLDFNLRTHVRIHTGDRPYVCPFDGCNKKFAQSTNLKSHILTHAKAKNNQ
# How it was run: as §1
# ZADH2 = ZADH2 (UniProt Q8N4Q0)
# How it was run: as §1
# ZBTB21 = ZBTB21 (UniProt Q9ULJ3)
# How it was run: as §1
# ZBTB43 = ZBTB43 (UniProt O43298)
# How it was run: as §1
# ZC3H18 = ZC3H18 (UniProt Q86VM9)
# ZC3H18, sequence (Q86VM9 whole entry, looked up): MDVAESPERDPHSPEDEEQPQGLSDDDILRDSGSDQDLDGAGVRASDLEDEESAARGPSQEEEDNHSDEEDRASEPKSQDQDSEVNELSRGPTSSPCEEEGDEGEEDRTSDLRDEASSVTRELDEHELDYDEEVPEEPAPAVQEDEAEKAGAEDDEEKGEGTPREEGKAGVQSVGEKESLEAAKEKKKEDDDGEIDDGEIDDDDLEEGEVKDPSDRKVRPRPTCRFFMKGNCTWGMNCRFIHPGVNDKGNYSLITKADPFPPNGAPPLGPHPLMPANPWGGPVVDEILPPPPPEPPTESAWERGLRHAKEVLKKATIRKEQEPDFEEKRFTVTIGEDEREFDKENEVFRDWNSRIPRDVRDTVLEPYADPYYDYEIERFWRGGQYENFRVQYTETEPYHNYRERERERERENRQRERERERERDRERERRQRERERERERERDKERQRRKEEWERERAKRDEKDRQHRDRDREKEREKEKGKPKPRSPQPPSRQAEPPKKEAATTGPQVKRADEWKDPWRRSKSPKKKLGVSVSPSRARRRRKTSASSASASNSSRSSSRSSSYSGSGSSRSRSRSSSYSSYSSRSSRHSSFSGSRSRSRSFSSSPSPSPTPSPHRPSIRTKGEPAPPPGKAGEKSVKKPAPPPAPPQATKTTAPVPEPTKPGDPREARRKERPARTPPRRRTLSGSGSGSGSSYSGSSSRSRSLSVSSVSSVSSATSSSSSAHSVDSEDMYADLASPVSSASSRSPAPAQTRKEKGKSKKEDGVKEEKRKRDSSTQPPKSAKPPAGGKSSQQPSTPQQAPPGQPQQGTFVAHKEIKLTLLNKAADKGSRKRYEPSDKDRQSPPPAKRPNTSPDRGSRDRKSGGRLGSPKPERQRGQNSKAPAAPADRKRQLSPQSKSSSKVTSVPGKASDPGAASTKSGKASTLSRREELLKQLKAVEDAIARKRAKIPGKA
# How it was run: as §1
# ZC3H8 = ZC3H8 (UniProt Q8N5P1)
# ZC3H8, sequence (Q8N5P1 whole entry, looked up): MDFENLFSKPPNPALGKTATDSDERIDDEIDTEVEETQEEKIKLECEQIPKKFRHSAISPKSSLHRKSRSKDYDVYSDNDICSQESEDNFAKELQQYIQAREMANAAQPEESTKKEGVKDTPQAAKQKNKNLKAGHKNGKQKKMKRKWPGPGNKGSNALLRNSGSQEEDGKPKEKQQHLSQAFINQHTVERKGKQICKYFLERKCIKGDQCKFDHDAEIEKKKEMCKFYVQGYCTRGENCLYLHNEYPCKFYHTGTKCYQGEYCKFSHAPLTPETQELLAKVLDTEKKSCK
# How it was run: as §1
# ZC3HC1 = ZC3HC1 (UniProt Q86WB0)
# How it was run: as §1
# ZDHHC17 = ZDHHC17 (UniProt Q8IUH5)
# ZDHHC17, sequence (Q8IUH5 whole entry, looked up): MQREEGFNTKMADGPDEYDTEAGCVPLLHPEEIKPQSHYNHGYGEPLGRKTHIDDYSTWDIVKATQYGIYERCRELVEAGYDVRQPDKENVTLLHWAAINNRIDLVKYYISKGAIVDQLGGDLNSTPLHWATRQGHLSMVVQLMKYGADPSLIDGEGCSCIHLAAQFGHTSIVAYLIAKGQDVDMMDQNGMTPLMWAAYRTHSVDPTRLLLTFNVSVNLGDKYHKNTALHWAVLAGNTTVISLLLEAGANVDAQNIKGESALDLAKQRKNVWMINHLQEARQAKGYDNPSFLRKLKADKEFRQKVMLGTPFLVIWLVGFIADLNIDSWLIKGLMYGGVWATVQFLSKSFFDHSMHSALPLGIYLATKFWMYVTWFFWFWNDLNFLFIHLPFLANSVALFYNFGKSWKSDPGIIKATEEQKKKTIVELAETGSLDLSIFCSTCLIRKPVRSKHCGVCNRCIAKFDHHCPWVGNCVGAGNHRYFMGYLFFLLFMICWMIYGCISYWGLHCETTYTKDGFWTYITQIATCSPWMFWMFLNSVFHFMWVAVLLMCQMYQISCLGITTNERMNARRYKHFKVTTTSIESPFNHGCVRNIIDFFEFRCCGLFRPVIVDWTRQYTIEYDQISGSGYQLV
# How it was run: as §1
# ZDHHC20 = ZDHHC20 (UniProt Q5W0Z9)
# How it was run: as §1
# ZDHHC5 = ZDHHC5 (UniProt Q9C0B5)
# ZDHHC5, sequence (Q9C0B5 whole entry, looked up): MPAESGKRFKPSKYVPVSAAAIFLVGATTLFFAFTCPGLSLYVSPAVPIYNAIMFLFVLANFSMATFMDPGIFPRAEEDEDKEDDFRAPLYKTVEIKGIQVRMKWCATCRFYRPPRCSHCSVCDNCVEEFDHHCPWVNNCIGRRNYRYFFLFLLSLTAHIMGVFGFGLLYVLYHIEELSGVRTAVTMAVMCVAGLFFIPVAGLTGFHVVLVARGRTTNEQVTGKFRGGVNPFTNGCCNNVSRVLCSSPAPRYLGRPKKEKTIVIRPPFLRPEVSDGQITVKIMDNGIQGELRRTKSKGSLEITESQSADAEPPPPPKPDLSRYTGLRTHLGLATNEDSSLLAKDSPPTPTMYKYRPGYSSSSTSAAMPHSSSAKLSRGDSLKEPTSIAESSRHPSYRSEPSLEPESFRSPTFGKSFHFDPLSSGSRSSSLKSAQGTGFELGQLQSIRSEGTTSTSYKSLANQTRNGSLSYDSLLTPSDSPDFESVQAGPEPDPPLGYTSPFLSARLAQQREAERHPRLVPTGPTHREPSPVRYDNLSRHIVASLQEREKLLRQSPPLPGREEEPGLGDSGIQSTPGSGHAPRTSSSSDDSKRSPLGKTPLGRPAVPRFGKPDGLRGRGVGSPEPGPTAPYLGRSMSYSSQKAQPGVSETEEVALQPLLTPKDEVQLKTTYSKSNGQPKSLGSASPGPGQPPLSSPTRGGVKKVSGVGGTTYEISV
# How it was run: as §1
# ZDHHC7 isoform 2 = ZDHHC7 isoform 2 (UniProt Q9NXF8)
# ZDHHC7 isoform 2, sequence (Q9NXF8 whole entry, looked up, canonical isoform): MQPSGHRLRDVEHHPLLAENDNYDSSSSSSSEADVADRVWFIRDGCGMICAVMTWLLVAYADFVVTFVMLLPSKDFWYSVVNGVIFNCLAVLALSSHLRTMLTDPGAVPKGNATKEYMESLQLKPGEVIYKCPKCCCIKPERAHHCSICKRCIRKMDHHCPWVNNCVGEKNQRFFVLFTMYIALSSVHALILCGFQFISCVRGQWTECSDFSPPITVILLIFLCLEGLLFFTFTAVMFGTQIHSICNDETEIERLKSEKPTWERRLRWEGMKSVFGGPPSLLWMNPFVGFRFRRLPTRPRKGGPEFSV
# How it was run: as §1
# ZDHHC8 isoform 3 = ZDHHC8 isoform 3 (UniProt Q9ULC8)
# How it was run: as §1
# ZCCHC9 = ZCCHC9 (UniProt Q8N567)
# ZCCHC9, sequence (Q8N567 whole entry, looked up): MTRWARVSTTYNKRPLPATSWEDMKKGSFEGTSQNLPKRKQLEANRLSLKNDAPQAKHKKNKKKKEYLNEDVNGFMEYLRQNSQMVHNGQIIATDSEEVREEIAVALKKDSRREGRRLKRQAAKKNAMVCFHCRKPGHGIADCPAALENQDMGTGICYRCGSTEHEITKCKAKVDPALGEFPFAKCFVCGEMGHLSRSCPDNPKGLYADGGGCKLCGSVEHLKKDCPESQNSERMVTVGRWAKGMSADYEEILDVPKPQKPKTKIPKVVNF
# How it was run: as §1
# ZDHHC6 = ZDHHC6 (UniProt Q9H6R6)
# ZDHHC6, sequence (Q9H6R6 whole entry, looked up): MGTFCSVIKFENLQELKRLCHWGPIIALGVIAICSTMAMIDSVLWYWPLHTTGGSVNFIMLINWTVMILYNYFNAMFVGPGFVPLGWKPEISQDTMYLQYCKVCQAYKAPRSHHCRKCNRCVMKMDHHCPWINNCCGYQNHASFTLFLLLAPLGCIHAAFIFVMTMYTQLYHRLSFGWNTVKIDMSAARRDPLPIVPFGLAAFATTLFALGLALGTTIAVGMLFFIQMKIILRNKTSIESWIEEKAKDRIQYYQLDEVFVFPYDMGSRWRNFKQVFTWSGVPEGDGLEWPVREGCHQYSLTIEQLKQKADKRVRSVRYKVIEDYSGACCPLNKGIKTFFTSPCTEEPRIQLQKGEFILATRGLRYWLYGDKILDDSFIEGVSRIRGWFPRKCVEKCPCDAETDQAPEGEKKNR
# How it was run: as §1
# YWHAB, sequence (P31946 whole entry, looked up): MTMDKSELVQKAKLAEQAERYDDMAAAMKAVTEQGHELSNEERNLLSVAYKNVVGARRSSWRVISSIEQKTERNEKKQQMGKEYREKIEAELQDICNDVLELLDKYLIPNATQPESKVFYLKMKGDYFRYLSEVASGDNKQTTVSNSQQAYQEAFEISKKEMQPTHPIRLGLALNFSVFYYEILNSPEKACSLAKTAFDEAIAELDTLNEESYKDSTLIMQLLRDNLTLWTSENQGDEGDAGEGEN
SMILES,log2 fold change (YWHAB),log2 fold change (YWHAQ),log2 fold change (YWHAZ [1]),log2 fold change (YWHAZ [2]),log2 fold change (YY1),log2 fold change (ZADH2),log2 fold change (ZBTB21),log2 fold change (ZBTB43),log2 fold change (ZC3H18),log2 fold change (ZC3H8),log2 fold change (ZC3HC1),log2 fold change (ZDHHC17),log2 fold change (ZDHHC20),log2 fold change (ZDHHC5),log2 fold change (ZDHHC7 isoform 2),log2 fold change (ZDHHC8 isoform 3),log2 fold change (ZCCHC9),log2 fold change (ZDHHC6)
C[C@H](Nc1ncnc2nc[nH]c12)c1cc2cccc(Cl)c2c(=O)n1-c1ccccc1 [duvelisib],0.056 (inactive),-0.144 (inactive),0.171 (inactive),-0.084 (inactive),-0.007 (inactive),0.033 (inactive),0.081 (inactive),0.027 (inactive),0.019 (inactive),-0.126 (inactive),-0.002 (inactive),0.036 (inactive),0.04 (inactive),-0.044 (inactive),0.082 (inactive),-0.038 (inactive),–,–
CN1CC[C@H](c2c(O)cc(O)c3c(=O)cc(-c4ccccc4Cl)oc23)[C@H](O)C1 [alvocidib],-0.06 (inactive),-0.192 (inactive),-0.003 (inactive),-0.056 (inactive),-0.099 (inactive),-0.05 (inactive),-0.067 (inactive),0.008 (inactive),-0.217 (inactive),0.189 (inactive),-0.318 (inactive),-0.027 (inactive),-0.016 (inactive),-0.038 (inactive),0.077 (inactive),–,0.321 (inactive),–
CC(C)N(C[C@H]1O[C@@H](n2cnc3c(N)ncnc32)[C@H](O)[C@@H]1O)[C@H]1C[C@@H](CCc2nc3cc(C(C)(C)C)ccc3[nH]2)C1 [pinometostat],-0.031 (inactive),-0.067 (inactive),-0.035 (inactive),-0.026 (inactive),0.02 (inactive),0 (inactive),0.209 (inactive),-0.05 (inactive),0.053 (inactive),0.017 (inactive),-0.005 (inactive),0.053 (inactive),0.025 (inactive),-0.02 (inactive),-0.024 (inactive),0.026 (inactive),0.187 (inactive),–
Cc1cccc(-c2[nH]c(C(C)(C)C)nc2-c2ccc3nccnc3c2)n1,0.021 (inactive),0.05 (inactive),-0.064 (inactive),0.009 (inactive),0.039 (inactive),-0.004 (inactive),-0.03 (inactive),-0.04 (inactive),-0.029 (inactive),-0.176 (inactive),0.119 (inactive),-0.095 (inactive),-0.007 (inactive),-0.013 (inactive),0.335 (inactive),-0.03 (inactive),-0.133 (inactive),–
c1cc(OCCN2CCCCC2)cc(-c2n[nH]c3ccc(-c4nnc[nH]4)cc23)c1,-0.019 (inactive),0.105 (inactive),0.095 (inactive),0.05 (inactive),-0.052 (inactive),-0.017 (inactive),–,-0.026 (inactive),-0.147 (inactive),-0.104 (inactive),-0.046 (inactive),0.068 (inactive),0.053 (inactive),-0.076 (inactive),-0.191 (inactive),–,-0.067 (inactive),-0.005 (inactive)
Cc1ccc(Sc2cncc3sc(C(N)=O)cc23)cc1,-0.033 (inactive),0.079 (inactive),-0.019 (inactive),0.123 (inactive),0.01 (inactive),-0.015 (inactive),0.008 (inactive),–,-0.064 (inactive),-0.115 (inactive),0.053 (inactive),0.038 (inactive),0.014 (inactive),-0.011 (inactive),-0.138 (inactive),–,-0.109 (inactive),0.034 (inactive)
CNc1nc(-c2ccc3c(N)n[nH]c3c2)cc(N2C[C@@H](C(=O)NC3CCCCC3)CC[C@H]2C)n1,-0.015 (inactive),0.179 (inactive),-0.097 (inactive),0.031 (inactive),-0.08 (inactive),-0.011 (inactive),-0.111 (inactive),-0.014 (inactive),-0.136 (inactive),0.012 (inactive),0.104 (inactive),0.017 (inactive),0.121 (inactive),0.011 (inactive),-0.03 (inactive),0 (inactive),–,–
Cn1cc(-c2ccc3nnc(C(F)(F)c4ccc5ncccc5c4)n3n2)cn1,-0.037 (inactive),-0.066 (inactive),-0.007 (inactive),-0.045 (inactive),-0.056 (inactive),0.107 (inactive),-0.009 (inactive),-0.054 (inactive),0.008 (inactive),-0.056 (inactive),0.038 (inactive),-0.029 (inactive),0.048 (inactive),-0.009 (inactive),0.091 (inactive),–,-0.081 (inactive),–
CCCS(=O)(=O)Nc1ccc(F)c(C(=O)c2c[nH]c3ncc(Cl)cc23)c1F,0.031 (inactive),0.233 (inactive),-0.05 (inactive),0.228 (active),0.037 (inactive),-0.012 (inactive),0.091 (inactive),–,-0.019 (inactive),-0.138 (inactive),0.189 (inactive),-0.016 (inactive),0.138 (inactive),-0.009 (inactive),0.014 (inactive),–,-0.177 (inactive),-0.048 (inactive)
C[C@@H](N)c1ccc(C(=O)Nc2ccnc3[nH]ccc23)cc1,-0.065 (inactive),-0.302 (inactive),0.179 (inactive),-0.178 (inactive),-0.071 (inactive),-0.071 (inactive),0.125 (inactive),-0.013 (inactive),-0.103 (inactive),0.218 (inactive),-0.213 (inactive),-0.03 (inactive),0.051 (inactive),0.006 (inactive),-0.065 (inactive),–,0.359 (inactive),–
C[C@@H](Oc1cc(-c2cnn(C3CCNCC3)c2)cnc1N)c1c(Cl)ccc(F)c1Cl [crizotinib],0.017 (inactive),0.026 (inactive),0.081 (inactive),0.008 (inactive),-0.021 (inactive),0.127 (inactive),-0.1 (inactive),-0.077 (inactive),-0.042 (inactive),0.089 (inactive),-0.109 (inactive),-0.064 (inactive),0.017 (inactive),0.075 (inactive),-0.131 (inactive),-0.187 (inactive),0.032 (inactive),–
Cn1c2cc(S(C)=O)sc2c2cnn(Cc3cccc(N)c3)c(=O)c21 (centres undefined),-0.068 (inactive),-0.167 (inactive),0.101 (inactive),-0.115 (inactive),0.045 (inactive),-0.013 (inactive),0.049 (inactive),0.017 (inactive),0.135 (inactive),0.127 (inactive),-0.135 (inactive),-0.027 (inactive),0.084 (inactive),-0.049 (inactive),0.02 (inactive),0.121 (inactive),–,–
CS(=O)(=O)CCNCc1ccc(-c2ccc3ncnc(Nc4ccc(OCc5cccc(F)c5)c(Cl)c4)c3c2)o1 [lapatinib],-0.016 (inactive),0.219 (inactive),-0.051 (inactive),0.197 (inactive),-0.023 (inactive),-0.049 (inactive),0.032 (inactive),–,0.111 (inactive),0 (inactive),0 (inactive),-0.022 (inactive),0.063 (inactive),-0.072 (inactive),0.034 (inactive),–,0.028 (inactive),-0.031 (inactive)
CC[C@@H]1C(=O)N(C)c2cnc(Nc3ccc(C(=O)N[C@H]4CC[C@H](N5CCN(CC6CC6)CC5)CC4)cc3OC)nc2N1C(C)C [volasertib],0.024 (inactive),-0.073 (inactive),-0.173 (inactive),-0.016 (inactive),-0.44 (active),0.754 (active),-0.063 (inactive),–,-0.085 (inactive),0.207 (inactive),-0.579 (active),-0.095 (inactive),0.011 (inactive),0.093 (inactive),-0.059 (inactive),–,0.226 (inactive),-0.094 (inactive)
COC(=O)N[C@@H](C)CNc1nccc(-c2cn(C(C)C)nc2-c2cc(Cl)cc(NS(C)(=O)=O)c2F)n1 [encorafenib],-0.003 (inactive),-0.016 (inactive),-0.156 (inactive),-0.031 (inactive),0.066 (inactive),0.045 (inactive),–,0.065 (inactive),-0.03 (inactive),-0.01 (inactive),0.05 (inactive),-0.015 (inactive),-0.058 (inactive),-0.028 (inactive),-0.043 (inactive),–,0.002 (inactive),0.006 (inactive)
Cc1nc(Nc2ncc(C(=O)Nc3c(C)cccc3Cl)s2)cc(N2CCN(CCO)CC2)n1 [dasatinib],0.006 (inactive),-0.149 (inactive),-0.094 (inactive),-0.044 (inactive),-0.001 (inactive),0.035 (inactive),-0.005 (inactive),-0.034 (inactive),0.038 (inactive),0.123 (inactive),-0.214 (inactive),-0.002 (inactive),-0.163 (inactive),0.019 (inactive),-0.063 (inactive),-0.112 (inactive),–,–
